Experimental data from PubChem BioAssay (NCI).
The panel holds about 83,000 compounds, 20% with a hit somewhere; the sample as a whole holds those more often.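 Single-dose data. Exposure time 48 hours. Values below 10 considered active.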 Values without a mark were called inactive. Activity calls are given as the source filed them.

Experiments:
Assay in all cases: NCI-60 one-dose screen, 48 h (100 = growth as untreated, 0 = no growth, -100 = all killed)
Settings in all cases: 10 µM
DU-145 prostate = tested on: DU-145 prostate
K-562 leukemia = tested on: K-562 leukemia
MALME-3M melanoma = tested on: MALME-3M melanoma
MDA-MB-231 breast = tested on: MDA-MB-231 breast
RXF 393 renal = tested on: RXF 393 renal
SF-268 CNS = tested on: SF-268 CNS
SF-295 CNS = tested on: SF-295 CNS
SF-539 CNS = tested on: SF-539 CNS
UACC-257 melanoma = tested on: UACC-257 melanoma
M14 melanoma = tested on: M14 melanoma

Row | Compound | growth (DU-145 prostate) | growth (K-562 leukemia) | growth (MALME-3M melanoma) | growth (MDA-MB-231 breast) | growth (RXF 393 renal) | growth (SF-268 CNS) | growth (SF-295 CNS) | growth (SF-539 CNS) | growth (UACC-257 melanoma) | growth (M14 melanoma)
1 | O=[N+]([O-])c1cc2ncccc2c2ncccc12 | 89.7% | 49.3% | 72.8% | 60.6% | 92.4% | 91.5% | 134% | 93.6% | 90.5% | 84.5%
2 | COc1cc(C2C=C(c3ccc(Cl)c(Cl)c3)N=C3SC(C)=CN32)cc(OC)c1OC (stereo not given) | 80.3% | 32.1% | 82.9% | 89% | 67.1% | 87.8% | 75.6% | 81% | 98.8% | 86.4%
3 | C#CCNCCN1C(=O)c2ccc3c4c(ccc(c24)C1=O)C(=O)N(CCNCC#C)C3=O | 54.7% | 25% | -12.9% (active) | 58% | 52.1% | 47.9% | 27% | 47.7% | 14.4% | 32.6%
4 | COc1cccc(C2(C)Nc3ccccc3-c3nc4ccccc4n32)c1 (stereo not given) | 112% | 100% | 108% | 101% | 111% | 110% | 94.6% | 105% | 110% | 102%
5 | CCCCCCCCCCN=C(c1ccc(N(C)C)cc1)c1ccc(N(C)C)cc1 | 28.5% | 10.1% | 62% | 49.5% | 3.59% (active) | 57.5% | 14% | 10.9% | 28.3% | -18% (active)
6 | COc1ccc(-c2nsc3c2NC(=O)CC3c2cccc(Cl)c2)cc1 (stereo not given) | 23.7% | 10.4% | 26.2% | 51.6% | -1.29% (active) | 57.2% | 5.03% (active) | -14.1% (active) | 45% | 19.2%
7 | CC(C)C[C@H](NC(=O)Cn1ccc2ccccc2c1=O)B(O)O | 73.5% | 64% | 39.6% | 88% | 10.3% | 79.6% | 69.5% | 15.9% | 42.1% | 56%
8 | COc1ccc(-c2nnc(N3CCN(C(=O)CN4CCN(c5ccc(Cl)cc5)CC4)CC3)nc2-c2ccc(OC)cc2)cc1 | 80.2% | 32% | 80.8% | 78.7% | 53.6% | 69% | 45.2% | 82.2% | 70.2% | 71.4%
9 | Nc1nsc(C(=O)c2ccc(O)cc2)n1 | 105% | 107% | 109% | 90.4% | 120% | 101% | 99.4% | 92.9% | 87% | 105%
10 | COc1ccc(-c2[nH]ncc2/C=C/c2cc(C(F)(F)F)[nH]c(=O)n2)cc1 | 108% | 86.7% | 76.1% | 103% | 125% | 97.5% | 94.7% | 86.7% | 98.3% | 98.7%
11 | COCCOC(=O)NC(=O)Nc1ccc(/C(=N/O)c2ccc(Cl)cc2)cc1 | 4.9% (active) | 6.7% (active) | 90% | 12.8% | -13.1% (active) | 43.2% | -8.84% (active) | 1.64% (active) | 71.6% | 3.73% (active)
12 | CCCCCCCCCCCCCCCC(=O)N1CCN(C)CC1 | 87.2% | 15.9% | 90.3% | 54.7% | 77% | 73.7% | 83.7% | 73.9% | 91.8% | 80.2%
13 | CCOC(=O)Nc1ccc2c(c1)C(=O)N(CC)c1ccccc1O2 | 7.48% (active) | 8.79% (active) | 68% | 20.2% | -4.5% (active) | 42.1% | 3.36% (active) | 4.79% (active) | 64.1% | 11.1%
14 | NC(=O)c1ccc(Br)o1 | 109% | 105% | 109% | 101% | 112% | 101% | 97.4% | 96.5% | 114% | 108%
15 | NCCNc1ccc2cc(-c3nc4ccccc4[nH]3)c(=O)oc2c1 | 103% | 81.3% | 105% | 66% | 108% | 92.3% | 98.2% | 94.2% | 98.6% | 104%
16 | O=NN(CCCl)C(=O)NCc1ccc(-c2ccc(CNC(=O)N(CCCl)N=O)cc2)cc1 | 112% | 84.2% | 74.3% | 124% | 108% | 69.7% | 83.2% | 65.7% | 96.6% | 95.4%
17 | CCOC(=O)[C@@H](Cc1ccccc1)NC(=O)c1[nH]c2ccc(Cl)cc2c(=O)c1C | 113% | 86.5% | 107% | 106% | 98.5% | 99.7% | 97.4% | 101% | 81.7% | 97.1%
18 | CCNC1(NC#N)CCCCC1 | 123% | 115% | 113% | 107% | 108% | 112% | 97.7% | 105% | 85.1% | 99%
19 | Cc1ccc(C2C=C(c3ccc(Cl)cc3)N=C3SC=CN32)c(Br)c1 (stereo not given) | 89.1% | 44.9% | 87.3% | 90% | 71.7% | 92% | 96.1% | 89.7% | 103% | 94.4%
20 | O=C(N/N=c1/ccoc2cccnc12)N1CCN(c2ncccn2)CC1 | 50.5% | 9.99% (active) | 55.5% | 40% | 66.8% | 37.3% | 15.9% | 45.3% | 5.91% (active) | 14.5%
21 | CNCCCNCCCN1C(=O)c2ccc3c4c(ccc(c24)C1=O)C(=O)N(CCCNCc1ccccc1OC)C3=O | -91.5% (active) | 4.42% (active) | -89.7% (active) | 7.69% (active) | -11.5% (active) | 4.85% (active) | 25.3% | 24.3% | -80.7% (active) | 0.979% (active)
22 | COc1ccc(-c2oncc2-c2cc(OC)c3c(c2)OCO3)cc1 | 34.2% | 13.8% | 52.4% | 54.1% | 17.4% | 50.2% | 12.3% | -16% (active) | 45.1% | 13.1%
23 | O=C(O)CCCCSCCCCC(=O)O | 120% | 97.7% | 101% | 107% | 111% | 107% | 99.6% | 103% | 89.7% | 103%
24 | O=C(Nc1cccc(Cl)c1)OCC(COC(=O)Nc1cccc(Cl)c1)(COC(=O)Nc1cccc(Cl)c1)[N+](=O)[O-] | 44.2% | 26.4% | 59% | 40.3% | 57.1% | 35.4% | 20.8% | 59.5% | 52.3% | 24.4%
25 | CCCCCCOc1ccc(/C=C/C(=O)c2ccc(B(O)O)cc2)cc1 | 88.5% | 82.5% | 86.8% | 73.8% | 74.2% | 76.1% | 111% | 79.1% | 83.4% | 80.8%
26 | O=c1cc(CSc2nnc(-c3ccccc3)n2-c2ccc(F)cc2)c2ccc3ccccc3c2o1 | 109% | 82.9% | 97% | 91.1% | 108% | 93.8% | 95.9% | 98.7% | 103% | 102%
27 | Nc1nc2c(nnn2C2CC(O)C(CO)O2)c(=O)[nH]1 (stereo not given) | 21.8% | 40.5% | 79.5% | 58.5% | 50.6% | 50.2% | 56.4% | 33.4% | 77.7% | 40%
28 | CCOC(=O)c1c(C)n(-c2ccc(Cl)cc2)c2ccc(OC(=O)/C=C/c3ccccc3)cc12 | 91% | 25.4% | 72.9% | 63.4% | 73.7% | 94.1% | 79.4% | 92.7% | 84.2% | 83.1%
